PubChem BioAssay AID892 (National Center for Advancing Translational Sciences (NCATS), 2007)
The whole screen tested about 75,000 compounds, of which about 20 (0.03%) were called active. The call rests on the fitted dose curve; in most records, active means well fitted inhibition curve with a large enough effect; inconclusive means small, poorly fitted or top-dose-only effect; inactive means no such curve, though single readings can be large or run the other way. Not all results are given here.

These compounds were tested against Breast cancer type 1 susceptibility protein (Homo sapiens) (UniProt P38398) (assay: qHTS Assay for Inhibitors of BRCT-Phosphoprotein Interaction (Red Fluorophore)). Settings: BRCT-phosphopeptide binding, red fluorescence polarization; series mostly up to 76.9 µM; activity change, negative = inhibition: at the top concentration.
Chain of Breast cancer type 1 susceptibility protein (Homo sapiens) (P38398 whole entry, looked up): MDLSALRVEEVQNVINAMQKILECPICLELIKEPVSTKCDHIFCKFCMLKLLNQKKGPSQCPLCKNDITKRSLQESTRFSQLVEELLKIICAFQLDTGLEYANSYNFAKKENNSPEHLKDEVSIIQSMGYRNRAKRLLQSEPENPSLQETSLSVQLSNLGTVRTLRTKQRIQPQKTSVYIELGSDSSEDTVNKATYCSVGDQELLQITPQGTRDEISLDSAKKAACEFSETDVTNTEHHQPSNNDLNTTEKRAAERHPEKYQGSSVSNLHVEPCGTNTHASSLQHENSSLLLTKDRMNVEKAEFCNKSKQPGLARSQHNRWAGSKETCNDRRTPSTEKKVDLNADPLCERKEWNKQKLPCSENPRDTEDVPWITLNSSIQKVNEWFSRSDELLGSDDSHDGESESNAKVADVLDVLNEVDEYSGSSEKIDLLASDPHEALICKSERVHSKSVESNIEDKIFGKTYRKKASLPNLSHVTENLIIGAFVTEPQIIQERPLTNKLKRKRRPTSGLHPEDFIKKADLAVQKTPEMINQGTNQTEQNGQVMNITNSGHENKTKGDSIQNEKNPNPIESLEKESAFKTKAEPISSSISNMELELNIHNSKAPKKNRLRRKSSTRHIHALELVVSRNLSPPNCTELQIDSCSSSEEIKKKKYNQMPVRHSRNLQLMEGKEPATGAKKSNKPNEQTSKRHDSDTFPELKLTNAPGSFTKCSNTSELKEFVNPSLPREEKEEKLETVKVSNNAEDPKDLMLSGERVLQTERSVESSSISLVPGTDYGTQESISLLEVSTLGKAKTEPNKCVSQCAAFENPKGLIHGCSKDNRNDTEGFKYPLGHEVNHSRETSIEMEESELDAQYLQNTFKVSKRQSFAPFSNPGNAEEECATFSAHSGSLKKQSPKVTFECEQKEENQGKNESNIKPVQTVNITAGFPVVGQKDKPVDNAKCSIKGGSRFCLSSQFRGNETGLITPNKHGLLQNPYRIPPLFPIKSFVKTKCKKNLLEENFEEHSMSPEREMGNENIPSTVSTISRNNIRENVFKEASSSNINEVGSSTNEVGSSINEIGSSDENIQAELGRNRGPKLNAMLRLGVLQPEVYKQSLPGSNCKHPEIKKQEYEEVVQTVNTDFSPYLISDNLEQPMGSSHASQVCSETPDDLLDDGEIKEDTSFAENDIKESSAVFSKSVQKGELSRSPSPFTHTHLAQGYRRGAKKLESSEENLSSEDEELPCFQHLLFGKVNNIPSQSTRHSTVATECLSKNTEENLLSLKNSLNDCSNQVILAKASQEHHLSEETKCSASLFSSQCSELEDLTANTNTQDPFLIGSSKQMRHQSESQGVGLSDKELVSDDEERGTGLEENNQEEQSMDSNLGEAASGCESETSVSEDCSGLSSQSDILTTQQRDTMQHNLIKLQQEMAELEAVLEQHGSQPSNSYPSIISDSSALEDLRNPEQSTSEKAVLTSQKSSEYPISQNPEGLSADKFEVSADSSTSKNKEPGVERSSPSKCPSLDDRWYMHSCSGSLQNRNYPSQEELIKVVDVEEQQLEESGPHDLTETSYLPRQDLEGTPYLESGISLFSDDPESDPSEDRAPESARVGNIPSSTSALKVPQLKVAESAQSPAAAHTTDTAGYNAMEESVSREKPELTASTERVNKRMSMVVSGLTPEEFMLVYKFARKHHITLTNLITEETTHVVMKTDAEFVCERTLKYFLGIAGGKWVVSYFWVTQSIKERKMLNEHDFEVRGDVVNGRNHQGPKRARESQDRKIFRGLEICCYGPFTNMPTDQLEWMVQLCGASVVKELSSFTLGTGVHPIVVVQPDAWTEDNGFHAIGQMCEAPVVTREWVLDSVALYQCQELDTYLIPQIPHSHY
Protocol: NIH Molecular Libraries Screening Centers Network [MLSCN]
NIH Chemical Genomics Center [NCGC]
PI Name: Natarajan, Amarnath; University of Texas
A complex of BRCT (C-terminal portion of BRCA1, MW ~35 kDa, His-tagged) and fluorescently labeled pBACH1 phosphorylated 10 aa peptide fragment of BACH1, a helicase implicated in DNA repair, is incubated with library members. Inhibitors of BRCT-pBACH1 binding are detected by a decrease in the fluorescence polarization (FP) of the fluorophore. In order to minimize the effect of fluorescence artifacts and to increase the overall robustness of the screen, the compound library members were incubated in separate reactions with rhodamine-labeled probe-protein complexes. Protein and labeled probes were supplied by Dr. Amarnath Natarajan, Department of Pharmacology and Toxicology, University of Texas Medical Branch Galveston, TX.
Assay Buffer: 16mM Na2HPO4, 4 mM NaH2PO4, 150 mM NaCl, 1 mM EDTA, 1 mM DTT, 0.02% NaN3, and 0.01% Tween 20 at pH 7.3.
Assay Controls: 100 nM TAMRA labeled decapeptide dispensed into columns 3 and 4 to generate negative control (full inhibition of
binding, -100 % activity). 100 nM labeled decapeptide/100 nM protein in columns 1, 2, 5 - 48. Titration of unlabeled decapeptide control (from 10 mM, then 1:2 dilution in duplicate) pin-transferred to column 2, rows 1 to 16. Column 1 is neutral.
Three uL of reagents were dispensed to 1536-well Greiner black solid-bottom plates. Compounds and controls (23 nL) were transferred via Kalypsys PinTool. The plates were incubated for 12 min at room temperature, and then read on ViewLux (Perkin-Elmer) High-throughput CCD imager using BODIPY for the rhodamine-labeled decapeptide probe polarization filter sets. During dispense, reagent bottles were kept submerged into 4 deg C water bath and all liquid lines were covered with aluminum foil to minimize probe and protein degradation. All screening operations were performed on a Kalypsys robotic system (Kalypsys, Inc., San Diego, CA) containing one RX-130 and two RX-90 anthropomorphic robotic arms. The timing and order of assay plates passing through the screening system were adjusted such that each compound library plate was assayed against the fluorescein- and rhodamine-labeled assay systems at immediately adjacent time points.
On the % scale 0 is the no-effect control and ±100 the full control effect.

Activity change, negative = inhibition, inactive:
CCOC(=O)Nc1ccc2c(c1)N(C(=O)CN1CCN3CCCC3C1)c1ccccc1CC2 (stereo not given) -0.847%
COc1ccc(C)cc1-n1nnnc1SCC(=O)c1cc(C)n(Cc2ccco2)c1C 0.289%
O=C(CN1CCN(c2ccccc2F)CC1)c1ccc2c(c1)OCO2 -0.354%
COc1ccc(OC)c(NC(=O)CN2CCN(C(=O)c3ccco3)CC2)c1 -0.4%
COCCn1nnnc1C(c1ccccc1Cl)N1CCN(c2ccccc2OC)CC1 (stereo not given) 0.147%
COC(=O)[C@@H]1C[C@@]2(O)[C@H](O)[C@H](O)[C@H](O)C[C@H]2N1CC1CCCCC1 1.56%
CC(C)Oc1ccc(C2NC(=O)NC2=O)cc1 (stereo not given) 0.371%
O=C(CN(Cc1ccccc1)C(=O)c1ccc2c(c1)OCCO2)NCc1ccc2c(c1)OCO2 0.515%
CC(=O)N1CCC2(CCCN(Cc3ccccc3)C2)CC1 -2.8%
COc1ccccc1NC(=O)CSc1nnc(Cc2cccn2C)n1-c1ccc(F)cc1 -0.19%
O=C(CSc1ncccn1)NC(=O)NCc1ccccc1 -0.146%
Cc1ccsc1C(=O)OCC(=O)c1cc(C)n(CC2CCCO2)c1C (stereo not given) -2.25%
COc1ccc(NC(=O)CCNC(=O)Cn2ccc3ccccc3c2=O)c(OC)c1 1.77%
Cc1ccccc1CSc1nnc(-c2cccnc2)n1N -1.84%
COc1cc(C(=O)N(Cc2ccc(N(C)C)cc2)C2CCS(=O)(=O)C2)cc(OC)c1OC (stereo not given) -2.5%
CCCCCCN(C(=O)CCCCCN1C(=O)NC(c2ccc(C(F)(F)F)cc2)C(C(=O)OCc2ccccc2)=C1C)C(C(=O)NCCCC)c1ccc(OCC(=O)OC)c(C(=O)OC)c1 (stereo not given) -1.73%
CC1CCc2sc3nc(N4CCN(CCO)CC4)n4ncnc4c3c2C1 (stereo not given) -1.52%
Cc1ccc(NC(=O)N2CCC(C(=O)NCc3ccc(F)cc3)CC2)cc1 -0.897%
CC(CCC(=O)O)C1CCC2C3C(O)C[C@@H]4CC(O)CC[C@@]4(C)C3CC[C@@]12C (stereo not given in full)
Cn1c(=O)c2[nH]c(NCC3CCCO3)nc2n(-c2ccccc2)c1=O (stereo not given) 0.15%
FC(F)(F)c1cccc(Nc2ncnc3ccccc23)c1 0.0326%
CCOC(=O)C1CCN(C(=O)Nc2ccc(Cl)cc2)CC1 -0.981%
CCS(=O)(=O)N1CCC(C(=O)N2CCN(c3ccccc3)CC2)CC1 -1.29%
CCN(CC)CCNC(=O)C1c2ccccc2C(=O)N(C)C1c1cn(C)c2ccccc12 (stereo not given) 1.12%
CCCCC(=O)Nc1cc(C)c2c(=O)oc3ccccc3c2n1 1.23%
COc1ccc(CCNC(=O)CSc2nnc(-c3cccc(F)c3)o2)cc1OC -0.833%
COC(=O)C1=C(C)OC(N)=C(C#N)C1c1cc(OC)ccc1OC (stereo not given) -1.63%
C[C@H](CCC(=O)NCC(=O)O)[C@H]1CC[C@H]2[C@H]3[C@@H](C[C@@H](O)[C@]12C)[C@]1(C)CC[C@H](O)C[C@@H]1C[C@@H]3O 1.09% [at 34.4 µM]
CCOc1ccccc1NC(=O)c1cc(S(=O)(=O)N2CCC3(CC2)OCCO3)ccc1F -0.357%
COC(=O)CC1C(C)(C)C(OC(C)=O)C2CC3=C4CC(=O)OC(c5ccoc5)[C@]4(C)CCC3[C@@]1(C)C2=O (stereo not given in full) -0.484%
CCOc1cc(CO)ccc1OCC(=O)N1CCCCC1 0.944%
O=C(Nc1nc2cc3c(cc2s1)OCCO3)c1cccc(S(=O)(=O)N2CCOCC2)c1 0.128%
CN(C(=O)COc1nnc(-c2cccs2)c(-c2cccs2)n1)c1ccccc1 0.0324%
COCC(C)n1c(SCc2ccc(C(=O)OC)o2)nc2ccccc2c1=O (stereo not given) 0.312%
CO[C@H]1COC(=O)[C@@H](OCc2ccccc2)/C=C\[C@H](C)[C@@H](OC)COC(=O)[C@H](OCc2ccccc2)/C=C\[C@@H]1C 3% [at 15.4 µM]
CCC(c1nnnn1C1CCCC1)N1CCN(C(=O)c2ccco2)CC1 (stereo not given) -1.2%
CC1CCCCN1CC(=O)NCc1ccc2c(c1)OCO2 (stereo not given) 1.54%
O=C(NCc1ccccn1)c1c(O)c2c([nH]c1=O)CCCC2 0.105%
O=C(CC1OC(=O)c2ccccc21)NC1CCCCC1 (stereo not given) -2.01%
COc1ccc(-c2nc(CS(=O)CC(=O)NCc3ccccn3)c(C)o2)cc1 (stereo not given) -19%
Cc1nnc(SCc2cc(=O)[nH]c(N3CCN(Cc4ccccc4)CC3)n2)s1 0.597%
CC(C)NC[C@H](O)c1ccc2ccccc2c1
Cc1nc2nc3c(cn2n1)C(=O)CC(c1ccccc1)C3 (stereo not given) 2%
COCCCNC(=O)Cn1cc(C(=O)C2CC2)c2ccccc21 0.296%
CN(c1ccc(C(=O)N2CCc3ccccc3C2)cc1)S(C)(=O)=O 0.655%
COCCCNC(=O)COc1cc(C)c(Cl)c(C)c1 -0.153%
Cc1cccc(OCc2nnc(SCC(=O)N3CCN(C(=O)c4ccco4)CC3)n2C)c1C -1.17%
CCCOC(=O)Nc1sc2c(c1C(=O)OCC)CCC2 -0.873%
CCOC(=O)c1cnc(-n2nc(C)cc2C)nc1-n1nc(C)cc1C 1.6%
CN(C(=O)CSc1nnnn1-c1ccccc1)C1CCCCC1 0.11%
Cc1ccc(Cn2ccc(NC(=O)c3cc(C(C)C)on3)n2)cc1 -1.44%
COc1ccccc1N1CCN(C(=O)c2c(-c3c(Cl)cccc3Cl)noc2C)CC1 -1.13%
Cc1ccccc1NC(=O)Cc1nnc(SCC(=O)N2CCN(c3ccccc3)CC2)n1C -0.997%
CCCCCCC(=O)N(O)C1CC(=O)N(c2ccccc2)C1=O (stereo not given) 0.0619%
C=CCNC(=O)C12CC3CC(C1)CC(C(=O)NCC=C)(C3)C2 1.88%
COC(=O)N1CCC2(CCCN(c3ccncc3)C2)CC1 0.168%
O=C1NC(c2cc3c(cc2Cl)OCO3)Oc2ccccc21 (stereo not given) -0.188%
COC(=O)[C@H](C)[C@H]1C[C@]1(C)[C@H](NC(=O)OCc1ccccc1)c1ccccc1 -0.78%
CN(c1ccccc1)c1ccc(/C=c2\s/c(=C(/C#N)C(=O)C(C)(C)C)n(Cc3ccco3)c2=O)cc1 0.0549%
Cc1cccc(NC(=O)CSC(N)=O)c1C 1.83%
Cc1ccc(N)cc1-n1c(C)ccc1C -0.377%
CCCCOc1ccc(NC(=O)CSCC(=O)OCC)cc1 1.6%
CCOCCc1c(O)nc(SCC(=O)NCc2ccco2)[nH]c1=O 0.81%
Cc1cc(NS(=O)(=O)c2ccccc2)no1 0.303%
CCOC(=O)C1CCc2nc3ccccc3c(=O)n21 (stereo not given) 0.238%
Cc1ccccc1N1CCN(S(=O)(=O)C[C@@]23CC[C@H](C[C@H]2NC(=O)[C@@H](N)CCS(C)(=O)=O)C3(C)C)CC1 1.13%
CC(=O)N1CCN(c2ccc(NCc3ccc(C(C)C)cc3)cc2)CC1 -0.552%
O=C(CC1(O)C(=O)N(CN2CCOCC2)c2ccccc21)c1ccccc1 (stereo not given) -1.06%
O=C(CCSc1ccccc1)NCCSc1ccccn1 -0.965%
Cc1cc(C)c2cc(CN(Cc3cccs3)Cc3nnnn3CC3CCCO3)c(=O)[nH]c2c1 (stereo not given) 0.129%
N#CCC(=O)NC(=O)NCC1CC1 -0.938%
O=C1Nc2ccccc2C12Nc1ccccc1S2 (stereo not given) -1.05%
Cc1nc2ccc(C(=O)N3CCSCC3)cc2s1 0.85%
CN1CCN(c2ncncc2-c2ccc(C(=O)N(C)C)cc2)CC1 0.793%
CC1(C)SC2C(NC(=O)COc3ccccc3)C(=O)N2C1C(=O)O (stereo not given) 1.66%
CCn1cc(C(=O)N2CCN(C3CCCCC3)CC2)c2cc(OC)c(OC)cc2c1=O -2.62%
CN1[C@@H]2CC[C@H]1CC(NC(=O)c1nn(C)c3ccccc13)C2 (stereo not given in full) -2.5%
CC(C)(C)Oc1ncc(Br)c(OC(C)(C)C)n1 -0.0878%
C[N+](C)(C)CCCCCNCC12CC3CC(CC(C3)C1)C2 2.52%
CCCC(C(=O)N1CCOCC1)N1C(=O)C2C3C=CC(C3)C2C1=O (stereo not given) -0.786%
CN1CCCC(OC(=O)COc2ccc(Br)cc2)C1 (stereo not given) 0.984%
CCC1=C(OC(=O)N(CC)CC)N2C(=O)OC(=NCCc3c[nH]c4ccccc34)[C@]2(C)[C@H]2C1=CC[C@H]1C(=O)N(CC)C(=O)[C@H]12 -2.69%
COC(=O)C1C(=O)c2c([nH]c(C(=O)OCCSC)c2C)CC1C (stereo not given) -0.968%
CC(C)(C)[Si](OCC[C@@H]1C[C@@]1(C)[C@@H](NP(=O)(c1ccccc1)c1ccccc1)c1ccccc1)(c1ccccc1)c1ccccc1 0.34%
COc1ccc(-c2oc3cc(OC)ccc3c2C(=O)c2ccc(C#N)cc2)cc1 -0.0684%
CCOC(=O)c1c(C)[nH]c(C)c1C(=O)CSc1nc(N)cc(N)n1 3.67%
O=C1c2ccccc2C(O)N1Cc1ccccc1Cl (stereo not given) 0.325%
CSc1nnc2c(n1)OC(c1ccsc1)N(C(C)=O)c1ccccc1-2 (stereo not given) -0.404%
COC(=O)c1ccc(CSc2ccccc2C)o1 -1.04%
COc1ccc(-c2nc3cnc(Oc4ccccc4)nc3n(Cc3cccs3)c2=O)cc1 -1.57%
CC1=NC2(CCCc3c2no[n+]3[O-])N(O)C1(C)C (stereo not given) -0.694%
COc1cc(C2C(C(=O)c3ccc(C)o3)=C(O)C(=O)N2Cc2cccnc2)ccc1O (stereo not given) 0.46%
Cc1c(-c2nn(C)c(=O)c3ccccc23)oc2ccc(F)cc2c1=O 0.563%
O=C(C1CCN(CC2CCCCC2)CC1)N1CCCC1 -0.503%
COC(=O)[C@@H]1C[C@@]2(O)[C@@H](O)[C@@H](O)[C@@H](O)C[C@H]2N1Cc1ccc(C)s1 1.57%
CC(C)(C)c1ccc(C(=O)CSc2ncn[nH]2)cc1 -3.08%
C=CCSc1nnc(Cn2c(=O)sc3ccccc32)n1C -0.684%
CCCC(=O)Nc1ccc(Cl)c(NC(=O)c2ccc(Br)o2)c1 -0.589%
NC(=O)CSc1oc(-c2cccs2)nc1S(=O)(=O)c1ccccc1 -0.411%
COC(=O)c1cn(C)c2ccc(S(=O)(=O)N3CC(C)CC(C)C3)cc2c1=O (stereo not given) 0.974%
COc1ccc(-c2nnc(SCC(=O)NC3CCCCC3)o2)cc1OC -0.73%
Cc1ccccc1-c1nc(N(C)Cc2ccco2)c2ccccc2n1 -1.42%
CC(C)OCCCNC(=O)CNC(=O)c1cccs1 2%
Cc1ccc2cccc(O)c2[n+]1[O-] 0.606%
O=C(c1ccc(=O)[nH]c1)N(Cc1ccco1)C1(C(=O)NC2CCCCC2)CCCCC1 0.273%
